# Laboratory results from paper PMC7862700, “An all-to-all approach to the identification of sequence-specific readers for epigenetic DNA modifications on cytosine”.
# Columns and labels:
# Experiment in all cases: DAPPL (digital affinity profiling via proximity ligation, sequencing); 10 mM Tris-HCl pH 7.5, 50 mM NaCl, 1 mM DTT, 4% glycerol, room temperature, 30 min; GST-TFs on glutathione beads, 16-mer random dsDNA library, 0.1% formaldehyde crosslink after washing; high values mean tight binding
# Conditions in all cases: protein: recombinant; tags: N-terminal GST; dsDNA, one strand shown
# [1] = molecular target: ETV1 (Homo sapiens, UniProt P50549 1-477)
# In short: (§1)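 Binding signal is each hexamer's read frequency for a factor divided by its frequency in the tag-only sample. The factors were GST-fused human transcription factors from yeast, captured on glutathione beads, DNA-barcoded and pooled with that sample. Pools were incubated with 200 nmole of a random double-stranded 16-mer DNA library in Tris/NaCl/DTT/glycerol buffer at room temperature for 30 min, then washed, crosslinked with 0.1% formaldehyde, proximity-ligated with BsaI/T4 ligase (1 h, 37 °C), PCR-amplified and sequenced on an Illumina NextSeq500.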
# [2] = molecular target: T1, ERF (Homo sapiens, UniProt P50548 1-548)
# T1 sequence: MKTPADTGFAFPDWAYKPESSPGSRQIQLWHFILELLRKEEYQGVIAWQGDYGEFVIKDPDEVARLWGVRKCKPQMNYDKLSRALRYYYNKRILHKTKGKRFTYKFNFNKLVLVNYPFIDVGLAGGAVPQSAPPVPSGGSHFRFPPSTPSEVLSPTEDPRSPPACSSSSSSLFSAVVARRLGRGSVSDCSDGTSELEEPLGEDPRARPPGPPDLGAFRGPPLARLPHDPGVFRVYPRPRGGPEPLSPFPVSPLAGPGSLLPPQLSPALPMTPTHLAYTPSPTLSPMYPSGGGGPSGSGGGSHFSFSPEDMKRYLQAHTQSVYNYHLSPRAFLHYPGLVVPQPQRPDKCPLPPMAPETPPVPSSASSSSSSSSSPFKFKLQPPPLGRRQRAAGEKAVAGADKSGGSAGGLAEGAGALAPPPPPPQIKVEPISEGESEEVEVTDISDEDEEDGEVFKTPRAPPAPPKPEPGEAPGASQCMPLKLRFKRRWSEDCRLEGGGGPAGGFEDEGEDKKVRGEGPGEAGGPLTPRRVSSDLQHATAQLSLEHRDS
# In short: as §1
# [3] = molecular target: T2, ETV3L (Homo sapiens, UniProt Q6ZN32 1-361)
# T2 sequence: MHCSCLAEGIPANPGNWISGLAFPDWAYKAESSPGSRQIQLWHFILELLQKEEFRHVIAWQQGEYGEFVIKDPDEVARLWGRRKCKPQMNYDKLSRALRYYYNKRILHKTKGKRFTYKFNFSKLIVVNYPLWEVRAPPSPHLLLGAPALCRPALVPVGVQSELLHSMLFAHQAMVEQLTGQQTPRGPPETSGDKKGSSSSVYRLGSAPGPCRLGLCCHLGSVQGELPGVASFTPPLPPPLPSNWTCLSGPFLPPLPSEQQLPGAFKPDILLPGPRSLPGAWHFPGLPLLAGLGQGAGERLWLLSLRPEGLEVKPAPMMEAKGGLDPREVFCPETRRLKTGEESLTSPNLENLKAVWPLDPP
# In short: as §1
# [4] = molecular target: T3, ETS2 (Homo sapiens, UniProt P15036 1-469)
# T3 sequence: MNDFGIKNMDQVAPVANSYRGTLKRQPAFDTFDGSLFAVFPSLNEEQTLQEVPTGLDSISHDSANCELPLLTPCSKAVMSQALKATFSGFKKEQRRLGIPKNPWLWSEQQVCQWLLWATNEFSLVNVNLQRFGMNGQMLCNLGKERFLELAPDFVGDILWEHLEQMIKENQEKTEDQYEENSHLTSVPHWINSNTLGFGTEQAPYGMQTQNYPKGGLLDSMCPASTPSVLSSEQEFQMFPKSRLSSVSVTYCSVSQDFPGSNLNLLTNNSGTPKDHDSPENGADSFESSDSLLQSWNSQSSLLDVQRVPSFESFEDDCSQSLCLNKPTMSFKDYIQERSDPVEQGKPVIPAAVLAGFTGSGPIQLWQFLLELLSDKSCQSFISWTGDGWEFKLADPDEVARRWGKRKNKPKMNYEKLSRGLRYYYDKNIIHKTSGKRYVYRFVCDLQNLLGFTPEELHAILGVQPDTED
# In short: as §1
# [5] = molecular target: T4, SPDEF (Homo sapiens, UniProt O95238 1-335)
# T4 sequence: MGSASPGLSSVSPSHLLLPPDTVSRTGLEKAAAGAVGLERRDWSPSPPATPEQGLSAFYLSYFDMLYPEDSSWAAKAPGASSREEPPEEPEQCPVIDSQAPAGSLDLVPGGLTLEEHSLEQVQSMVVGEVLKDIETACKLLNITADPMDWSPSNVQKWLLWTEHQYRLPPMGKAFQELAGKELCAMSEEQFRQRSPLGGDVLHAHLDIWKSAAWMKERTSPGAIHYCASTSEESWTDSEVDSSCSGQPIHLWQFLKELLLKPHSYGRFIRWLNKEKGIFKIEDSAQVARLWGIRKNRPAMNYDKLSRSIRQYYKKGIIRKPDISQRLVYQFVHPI
# In short: as §1
# [6] = molecular target: T5, ETV7 (Homo sapiens, UniProt Q9Y603 1-341)
# T5 sequence: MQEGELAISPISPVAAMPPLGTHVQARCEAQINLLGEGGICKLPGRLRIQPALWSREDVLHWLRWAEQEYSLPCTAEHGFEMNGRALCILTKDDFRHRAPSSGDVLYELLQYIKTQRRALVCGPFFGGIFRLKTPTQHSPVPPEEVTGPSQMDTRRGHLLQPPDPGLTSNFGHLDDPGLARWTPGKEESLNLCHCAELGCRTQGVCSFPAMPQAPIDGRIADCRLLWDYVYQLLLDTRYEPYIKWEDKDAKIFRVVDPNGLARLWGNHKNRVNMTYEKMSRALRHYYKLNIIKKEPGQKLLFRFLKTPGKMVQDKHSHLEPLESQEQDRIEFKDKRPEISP
# In short: as §1
# [7] = molecular target: T6, ELF5 (Homo sapiens, UniProt Q9UKW6-2 1-255)
# T6 sequence: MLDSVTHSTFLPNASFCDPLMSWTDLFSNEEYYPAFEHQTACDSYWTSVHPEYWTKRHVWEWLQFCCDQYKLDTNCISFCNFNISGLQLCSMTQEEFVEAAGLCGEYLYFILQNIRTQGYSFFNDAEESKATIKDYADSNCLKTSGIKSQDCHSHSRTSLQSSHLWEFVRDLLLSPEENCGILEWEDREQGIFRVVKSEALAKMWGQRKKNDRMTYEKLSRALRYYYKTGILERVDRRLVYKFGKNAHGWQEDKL
# In short: as §1
# [8] = molecular target: T7, ETV3 (Homo sapiens, UniProt P41162-2 1-143)
# T7 sequence: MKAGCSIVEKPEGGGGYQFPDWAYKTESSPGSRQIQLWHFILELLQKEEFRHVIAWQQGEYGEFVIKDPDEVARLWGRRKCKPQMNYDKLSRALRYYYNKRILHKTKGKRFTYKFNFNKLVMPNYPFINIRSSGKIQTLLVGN
# In short: as §1
# [9] = molecular target: ETV6 (Homo sapiens, UniProt P41212 1-452)
# In short: as §1
# ETV6, sequence (P41212 whole entry): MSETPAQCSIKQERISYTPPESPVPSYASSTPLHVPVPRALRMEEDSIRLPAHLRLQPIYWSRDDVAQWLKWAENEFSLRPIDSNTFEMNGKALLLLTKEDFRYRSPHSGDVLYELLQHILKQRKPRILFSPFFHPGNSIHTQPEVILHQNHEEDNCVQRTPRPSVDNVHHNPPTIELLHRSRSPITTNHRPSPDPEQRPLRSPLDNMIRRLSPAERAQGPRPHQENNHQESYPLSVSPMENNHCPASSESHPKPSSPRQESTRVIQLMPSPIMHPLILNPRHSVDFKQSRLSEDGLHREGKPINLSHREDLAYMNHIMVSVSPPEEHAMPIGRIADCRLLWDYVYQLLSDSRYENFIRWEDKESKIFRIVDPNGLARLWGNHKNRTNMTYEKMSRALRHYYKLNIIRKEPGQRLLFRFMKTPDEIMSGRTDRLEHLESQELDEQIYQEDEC
# ETV1, sequence (P50549 whole entry, the tested form may be a part): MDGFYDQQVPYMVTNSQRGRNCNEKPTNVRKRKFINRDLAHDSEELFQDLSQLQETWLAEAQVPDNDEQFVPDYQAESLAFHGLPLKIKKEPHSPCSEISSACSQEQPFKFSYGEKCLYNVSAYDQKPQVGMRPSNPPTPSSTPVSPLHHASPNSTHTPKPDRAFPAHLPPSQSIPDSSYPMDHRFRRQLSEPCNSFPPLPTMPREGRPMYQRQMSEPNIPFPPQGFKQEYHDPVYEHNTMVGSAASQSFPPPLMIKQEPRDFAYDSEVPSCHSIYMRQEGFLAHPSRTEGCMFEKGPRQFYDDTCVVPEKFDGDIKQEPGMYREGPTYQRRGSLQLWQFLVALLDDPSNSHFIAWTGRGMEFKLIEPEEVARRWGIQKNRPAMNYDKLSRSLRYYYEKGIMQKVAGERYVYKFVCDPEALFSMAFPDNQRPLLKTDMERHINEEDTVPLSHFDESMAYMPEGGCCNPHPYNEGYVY
sequence,measurement,setting,value
AATTCA,binding signal,[1],"1.23 fold enrichment (6-mer frequency, TF over GST control)"
same,binding signal,[2],"1.22 fold enrichment (6-mer frequency, TF over GST control)"
same,binding signal,[3],"1.35 fold enrichment (6-mer frequency, TF over GST control)"
same,binding signal,[4],"1.39 fold enrichment (6-mer frequency, TF over GST control)"
same,binding signal,[5],"1.24 fold enrichment (6-mer frequency, TF over GST control)"
same,binding signal,[6],"1.28 fold enrichment (6-mer frequency, TF over GST control)"
same,binding signal,[7],"1.3 fold enrichment (6-mer frequency, TF over GST control)"
same,binding signal,[8],"1.31 fold enrichment (6-mer frequency, TF over GST control)"
same,binding signal,[9],"1.23 fold enrichment (6-mer frequency, TF over GST control)"
